Tests used:
[1] = test system: Vero E6 infected with SARS-CoV-2; experiment: morphology score (similarity to uninfected cells); higher = more like uninfected cells; conditions: 24 h
[2] = test system: Vero E6 infected with SARS-CoV-2; experiment: SARS-CoV-2 infection rate relative to infected DMSO; higher = more infection, active = 60 or less; conditions: 24 h

Row | Structure (SMILES) | morphology score [1] | SARS-CoV-2 infection rate [2]
1 | Nc1cccc(-c2cc3c(Oc4cccc(O)c4)ncnc3[nH]2)c1 (0.833333 µM) | 0.0833 | 104% (inactive)
2 | Cn1cc(-c2ccc3nnc(C(F)(F)c4ccc5ncccc5c4)n3n2)cn1 (10 µM) | 0.39 | 95.5% (inactive)
3 | CC(C)(C)c1ccc2cc(C#N)c(C#N)cc2c1 (10 µM) | 0.103 | 105% (inactive)
4 | C[C@]12C/C(=C/O)C(=O)C[C@@H]1CC[C@@H]1[C@@H]2CC[C@@]2(C)[C@H]1CC[C@]2(C)O [Oxymetholone] (10 µM) | -0.162 | 120% (inactive)
5 | C#CCN1C(C)=C(C(=O)OC)C(c2cccc([N+](=O)[O-])c2)C(C(=O)OCC)=C1C (configuration not stated) (10 µM) | 0.0591 | 87.5% (inactive)
6 | Nc1nccc(-c2ccc3noc(-c4ccc(Cl)cc4)c3c2)n1 [PIM-1-Inhibitor-2] (10 µM) | -0.089 | 111% (inactive)
7 | Cc1c(C(=O)NN2CCCCC2)nn(-c2ccc(Cl)cc2Cl)c1-c1ccc(I)cc1 (10 µM) | 0.254 | 93% (inactive)
8 | COC(=O)/C=C/c1cccc(N(Cc2ccc(-c3ccc(N(C)C)cc3)cc2)C(=O)C2CCCCC2)c1 [fexaramine] (10 µM) | 0.272 | 86% (inactive)
9 | Nc1nc(NCCc2ccc(O)cc2)nc2nc(-c3ccco3)nn12 (10 µM) | -0.0969 | 111% (inactive)
10 | Cc1ccc2c(c1)C(=O)[C@]1(O)CCN(c3ccccc3)C1=N2 (racemic) [blebbistatin-(+/-)] (10 µM) | 0.464 | 90.8% (inactive)
11 | CNC(=O)[C@H]1O[C@@H](n2cnc3c(NCc4cccc(I)c4)ncnc32)[C@H](O)[C@@H]1O (10 µM) | 0.156 | 100% (inactive)
12 | CNC(=O)c1ccc(-c2cnc3ncc(Cc4ccc5ncccc5c4)n3n2)cc1F (10 µM) | 0.0374 | 98% (inactive)
13 | Cc1[nH]nc(C(F)(F)F)c1Cc1sc2c(c1C(=O)N1C[C@](C)(O)CO1)c(=O)n(C)c(=O)n2C(C)C (10 µM) | 0.0405 | 101% (inactive)
14 | N#CCNC(=O)c1ccc(-c2ccnc(Nc3ccc(N4CCOCC4)cc3)n2)cc1 (0.833333 µM) | 0.412 | 103% (inactive)
15 | CN(C)CC/C=C1/c2ccccc2Sc2ccc(Cl)cc21 [chlorprothixene] (10 µM) | 0.434 | 68.5% (inactive)
16 | Cc1cc(CCCOc2c(C)cc(-c3noc(C(F)(F)F)n3)cc2C)on1 [pleconaril] (10 µM) | -0.0431 | 108% (inactive)
17 | CC1(N2CCC(n3c([C@@H]4CCCNC4)nc4ccccc43)CC2)CCCCCCC1 (10 µM) | 0.62 | 22% (active)
18 | COc1ccc(C(=O)c2c(C)n(CCN3CCOCC3)c3ccccc23)cc1 [pravadoline] (10 µM) | 0.0547 | 106% (inactive)
19 | CCCN1CCCC[C@H]1C(=O)Nc1c(C)cccc1C [ropivacaine] (10 µM) | 0.0192 | 104% (inactive)
20 | Oc1c(CN2CCCC2)cc(COCc2ccccc2)c2cccnc12 (10 µM) | 0.0259 | 104% (inactive)
21 | CC(=O)N(OCc1ccccc1)[C@@H]1c2cc(C#N)ccc2OC(C)(C)[C@H]1O (10 µM) | 0.159 | 97.5% (inactive)

Row | Structure (SMILES) | morphology score [1] | SARS-CoV-2 infection rate [2]
22 | O=P1(NCCCl)OCCCN1CCCl (configuration not stated) [ifosfamide] (10 µM) | 0.188 | 97.5% (inactive)
23 | O=c1cccc2n1C[C@@H]1CNC[C@H]2C1 [cytisine] (10 µM) | 0.0351 | 114% (inactive)
24 | CSc1ccc2c(c1)N(CCC1CCCCN1C)c1ccccc1S2 (configuration not stated) [thioridazine] (0.833333 µM) | 0.304 | 109% (inactive)
25 | COc1cccc2c1c(O)c(C(=O)N(C)c1ccc(C(F)(F)F)cc1)c(=O)n2C [tasquinimod] (10 µM) | 0.168 | 92% (inactive)
26 | CCCCCC(=O)O[C@]1(C(C)=O)CC[C@H]2[C@@H]3CCC4=CC(=O)CC[C@]4(C)[C@H]3CC[C@@]21C [17-hydroxyprogesterone-caproate] (10 µM) | 0.523 | 85.5% (inactive)
27 | Cn1c(CNc2ccc(C(=N)N)cc2)nc2cc(C(=O)N(CCC(=O)O)c3ccccn3)ccc21 [dabigatran] (10 µM) | 0.269 | 96% (inactive)
28 | COC(=O)[C@@H](N)CCCNC(=N)N[N+](=O)[O-] (10 µM) | 0.125 | 98.5% (inactive)
29 | Cc1ncc([N+](=O)[O-])n1CC(O)CCl (configuration not stated) [ornidazole] (10 µM) | 0.0809 | 107% (inactive)
30 | CCCN(CCC)C(=O)C(CCC(=O)O)NC(=O)c1ccccc1 (configuration not stated) [proglumide] (10 µM) | 0.0817 | 107% (inactive)
31 | CC(C)[C@H](CO)Nc1nc(Nc2cccc(Cl)c2)c2ncn(C(C)C)c2n1 [purvalanol-A] (0.833333 µM) | -0.028 | 109% (inactive)
32 | N[C@H]1C[C@@H]1c1ccccc1 (racemic) [tranylcypromine] (10 µM) | 0.0679 | 114% (inactive)
33 | Cc1nnc(NS(=O)(=O)c2ccc(N)cc2)s1 [sulfamethizole] (10 µM) | 0.0585 | 108% (inactive)
34 | O=C(O)COc1cccc(-c2ocnc2-c2nc(-c3ccccc3)c(-c3ccccc3)o2)c1 (10 µM) | 0.194 | 102% (inactive)
35 | CC(C)(C)NCC(O)c1ccc(O)c(CO)c1 (configuration not stated) [albuterol] (10 µM) | 0.108 | 100% (inactive)
36 | Cc1ccc([N+](=O)[O-])cc1O [2-methyl-5-nitrophenol] (10 µM) | 0.0626 | 98.5% (inactive)
37 | C/C=C1\[C@H]2C=C(C)C[C@]1(N)c1ccc(=O)[nH]c1C2 [(-)-Huperzine A] (10 µM) | -0.118 | 108% (inactive)
38 | NS(=O)(=O)c1cc2c(cc1Cl)NC(C(Cl)Cl)NS2(=O)=O (configuration not stated) [trichlormethiazide] (10 µM) | 0.0616 | 100% (inactive)
39 | O=C(Oc1ccccc1)c1ccccc1O [phenyl-salicylate] (10 µM) | -0.0306 | 103% (inactive)
40 | O=C(N/N=C/c1ccc([N+](=O)[O-])o1)c1cc([N+](=O)[O-])cc([N+](=O)[O-])c1O [nifursol] (10 µM) | 0.0974 | 111% (inactive)
41 | O=[N+]([O-])c1cc(O)c(O)c([N+](=O)[O-])c1 (10 µM) | 0.123 | 101% (inactive)
42 | COc1cccc(C2(O)CCCCC2CN(C)C)c1 (configuration not stated) (10 µM) | 0.17 | 104% (inactive)

Row | Structure (SMILES) | morphology score [1] | SARS-CoV-2 infection rate [2]
43 | O=C(Nc1ccccc1)c1ccccc1O [salicylanilide] (10 µM) | -0.148 | 110% (inactive)
44 | CCCCCCNC(=O)n1cc(F)c(=O)[nH]c1=O [Carmofur] (0.833333 µM) | 0.222 | 106% (inactive)
45 | N[C@@H]1CCCN(c2c(/C=C3\SC(=O)NC3=O)cccc2-c2ccccc2)C1 (10 µM) | -0.0825 | 110% (inactive)
46 | Brc1c(Br)c(Br)c2[nH]nnc2c1Br [4,5,6,7-tetrabromobenzotriazole] (10 µM) | -0.0654 | 106% (inactive)
47 | CCN(C(C)=O)c1cccc(-c2ccnc3c(C#N)cnn23)c1 (10 µM) | 0.0588 | 98.5% (inactive)
48 | COC1=C(OC)C(=O)C(CCCCCCCCCCO)=C(C)C1=O [idebenone] (10 µM) | -0.0056 | 92.5% (inactive)
49 | COc1ccc(-c2cc3c(C)nc(N)nc3n([C@H]3CC[C@H](OCCO)CC3)c2=O)cn1 (0.833333 µM) | 0.0503 | 102% (inactive)
50 | CCOc1nc2cccc(C(=O)OCc3oc(=O)oc3C)c2n1Cc1ccc(-c2ccccc2-c2noc(=O)[nH]2)cc1 [azilsartan-medoxomil] (10 µM) | -0.168 | 116% (inactive)
51 | C[C@@H]1NC(=O)[C@@H]2CCCN2C(=O)[C@H](CC(N)=O)NC(=O)[C@@H]2CSSC[C@H](N)C(=O)N[C@H]3CSSC[C@H](NC1=O)C(=O)N[C@@H]([C@@H](C)O)C(=O)NCC(=O)N[C@H](C(=O)N[C@@H](Cc1ccc(O)cc1)C(=O)O)CSSC[C@H](NC(=O)[C@H](Cc1ccc(O)cc1)NC(=O)[C@H](CCC(=O)O)NC3=O)C(=O)N2 [linaclotide] (10 µM) | 0.0259 | 106% (inactive)
52 | C[C@H](Cc1ccc(O)c(O)c1)[C@@H](C)Cc1ccc(O)c(O)c1 [masoprocol] (10 µM) | 0.0645 | 90% (inactive)
53 | CN1c2ccccc2C(NCCCCCCC(=O)O)c2ccc(Cl)cc2S1(=O)=O (configuration not stated) [tianeptine] (10 µM) | 0.237 | 104% (inactive)
54 | Cc1ccc(C(=O)Nc2cccc(C(F)(F)F)c2)cc1Nc1nc(-c2cccnc2)nc2c1cnn2C (10 µM) | -0.0613 | 74% (inactive)
55 | N=C(N)c1ccc(N2CCN(C3CCN(CC(=O)O)CC3)CC2)cc1 (10 µM) | -0.0825 | 106% (inactive)
56 | Cc1onc(-c2ccccc2)c1C(=O)N[C@@H]1C(=O)N2[C@@H]1SC(C)(C)[C@@H]2C(=O)O [oxacillin] (10 µM) | -0.00627 | 110% (inactive)
57 | NCCCCCC(=O)O [aminocaproic-acid] (10 µM) | 0.136 | 89.5% (inactive)
58 | COC(=O)Nc1nc2cc([S+]([O-])c3ccccc3)ccc2[nH]1 (configuration not stated) [oxfendazole] (10 µM) | 0.15 | 101% (inactive)
59 | CC(=O)SC[C@@H](C)C(=O)N1CCC[C@H]1C(=O)N[C@@H](Cc1ccccc1)C(=O)O [alacepril] (10 µM) | 0.171 | 108% (inactive)
60 | COc1ccc2nc3ccc(Cl)cc3c(SCCCN)c2c1 (10 µM) | 0.0488 | 91.5% (inactive)
61 | CCN(CC)CCO[C@H]1CC[C@@]2(C)C(=CC[C@@H]3[C@@H]2CC[C@]2(C)C(=O)CC[C@@H]32)C1 (0.833333 µM) | 0.234 | 84% (inactive)

From the supplement of paper PMC13380429
